Experimental findings from PubChem BioAssay (NCATS) are described below.

“And” between values parts separate entries of the source, which are not always exact repeats. Equal values may be shown once. Results filed as inconclusive are left out. The source holds several records for some structures; these can differ, active in one and inactive in another. The source made the active and inactive calls. Unless noted, the call rests on the fitted dose curve; in most records, active means well fitted curve in the direction sought with a large enough effect; inconclusive means small, poorly fitted or top-dose-only effect, or another doubt; inactive means no such curve, though single readings can be large; an effect the other way counts as inactive or inconclusive.

Test [1] addresses Atrial natriuretic peptide receptor 1 (Homo sapiens) (UniProt P16066). In words: Natriuretic polypeptide receptor (hNpr1) antagonism - Pilot screen (AID 1347049; calls by dose curve;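 further: HEK293 cells with hNpr1 and GloSensor cGMP luciferase stimulated by 0.1 nM hNppA; agonist-evoked cGMP luminescence read 20 min after hNppA addition; series mostly up to about 58 µM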). The essentials: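 Receptor antagonism read as cGMP-dependent luminescence in hNpr1/pGS-40F HEK293 cells: pre-read after 30 min compound exposure, post-read 20 min after hNppA agonist at 0.1 nM final, all at room temperature, protected from light; A-71915 titration as control.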

The target of test [2] is Atrial natriuretic peptide receptor 2 (Homo sapiens) (UniProt P20594). In words: Natriuretic polypeptide receptor (hNpr2) antagonism - Pilot subtype selectivity assay (AID 1347050; calls by dose curve). The essentials: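 Antagonist mode: compounds (LOPAC1280, seven 1:5 dilutions) added 30 min before 1 nM hNppC stimulation of hNpr2-HEK293 cGMP-sensor cells; luminescence read before and 20 min after agonist at ambient temperature.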

Test [3] in a line: NS1 protein of Zika virus - qHTS assay to identify small molecule inhibitors in human HEK 293 cells (AID 1347053). Further: nearly all actives have a fitted effect of over 55% in size. Further: potency means the concentration at half of the fitted maximal effect. The essentials: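 Compound-treated (1 h pre-infection) HEK 293 cells infected with ZIKV MR766, MOI = 0.5; after 24 h at 37 C, NS1 read by TR-FRET; data normalized to uninfected and infected controls.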
(In general: In qHTS, concentration-response curves come from the screen itself.)

Test [4] deals with T1, Tyrosine-protein phosphatase non-receptor type substrate 1 (Homo sapiens) + Leukocyte surface antigen CD47 (Homo sapiens) (UniProt P78324+Q08722). In words: CD47-SIRPalpha protein protein interaction - LANCE assay qHTS validation (AID 1347057; active means well fitted curve in the direction sought with a large enough effect in the signal ratio, with a control signal flat, not every such curve was filed as active; the % refers to the signal ratio; further: series mostly up to about 38 µM). The essentials: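 Inhibition of soluble CD47/SIRPalpha ectodomain association by titrated compounds, measured as 665/615 nm time-resolved FRET ratio after sequential 30 min room-temperature incubations.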
(In TR-FRET formats the signal depends on donor and acceptor labels being close together.)

Test [5] concerns the target T1, Tyrosine-protein phosphatase non-receptor type substrate 1 (Homo sapiens) + Leukocyte surface antigen CD47 (Homo sapiens). The test is described as follows: CD47-SIRPalpha protein protein interaction - HTRF assay qHTS validation (AID 1347058; active means well fitted curve in the direction sought with a large enough effect in the signal ratio, not every such curve was filed as active; the % refers to the signal ratio; further: series mostly up to about 38 µM). The essentials: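 Soluble extracellular domains (6His-CD47, Avi-tag-biotinylated SIRPalpha) in PBS pH 7.4 with 0.05% IGEPAL CA-630. Compounds were preincubated 30 min at RT with CD47 and anti-His-Eu, then SIRPalpha and SAV-XL665 were added. TR-FRET 665/615 ratio.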

The target is the same in test [6]. In words: CD47-SIRPalpha protein protein interaction - Alpha assay qHTS validation (AID 1347059).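 Further: bead proximity luminescence from CD47 binding SIRPalpha after compound preincubation with SIRPalpha.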 A digest of the protocol: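 AlphaScreen signal between CD47-His (12.5 nM) and biotin-SIRPalpha (25 nM) soluble extracellular domains, bead-captured via Ni-NTA and streptavidin. Compounds, in 7-point titrations, met SIRPalpha 30 min before CD47; PBS pH 7.4 with 0.05% IGEPAL.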

Test [7] concerns the target Parathyroid hormone/parathyroid hormone-related peptide receptor (Homo sapiens) (UniProt Q03431). In words: qHTS for PTHR1 Agonists: Optimization Screen against the NCGC LOPAC library (AID 1347079).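 Further: GloSensor cAMP luminescence in HEK-293 GP2 cells expressing human PTHR1 with IBMX.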 The essentials: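 HEK-293 GP2 cells, PTHR1 + GloSensor cAMP; 3000 cells/well, o/n. Luciferin + IBMX 0.5mM each (stock), 1 hr 37C. Cpd titration, 1 hr 37C. Lum after 15 min RT. Ctrl M-PTH(1-15) top 10uM.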

Test [8] is described as follows: qHTS of pediatric cancer cell lines to identify multiple opportunities for drug repurposing: Primary screen for TC32 cells (AID 1347089). Further: nearly all actives have a fitted effect of over 60% in size. A digest of the protocol:
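qHTS, TC32, 48 h drug treatment, CellTiter-Glo luminescence as a proxy for metabolically active cells; primary top concentration 46 µM (MIPE 11-pt, NPC 8-pt); confirmatory 11-pt.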

Test [9] in a line: qHTS of pediatric cancer cell lines to identify multiple opportunities for drug repurposing: Primary screen for U-2 OS cells (AID 1347096). Further: nearly all actives have a fitted effect of over 50% in size. Further: potency means the concentration at half of the fitted maximal effect. A digest of the protocol: (§1)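 Cells (500-1,000/well) rested 5 h, then received compounds for 48 h; metabolically active cells were measured by CellTiter-Glo luminescence. Final concentrations spanned up to 46 µM (MIPE, 11-point) or 0.59 nM-46 µM (NPC, 8-point) in primary screens, 11-point in follow-ups.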

Test [10] is described as follows: qHTS of pediatric cancer cell lines to identify multiple opportunities for drug repurposing: Primary screen for Saos-2 cells (AID 1347097). Further: nearly all actives have a fitted effect of over 40% in size. Further: potency means the concentration at half of the fitted maximal effect. A digest of the protocol:
(§2)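 500-1,000 cells/well; 5 h pre-incubation 37 °C/5% CO2; compound pinned; 48 h; CellTiter-Glo, 15 min RT; luminescence. MIPE 11-pt from 0.78 nM, NPC 8-pt from 0.59 nM final. Bortezomib 2.3 µM final as positive control.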

Test [11] can be described thus: qHTS of pediatric cancer cell lines to identify multiple opportunities for drug repurposing: Primary screen for SK-N-SH cells (AID 1347098). Further: nearly all actives have a fitted effect of over 65% in size. Further: potency means the concentration at half of the fitted maximal effect. A digest of the protocol:
as §1

Test [12] is described as follows: qHTS of pediatric cancer cell lines to identify multiple opportunities for drug repurposing: Primary screen for LAN-5 cells (AID 1347100). Further: potency means the concentration at half of the fitted maximal effect. The essentials: as §1
Test [13] in a line: qHTS of pediatric cancer cell lines to identify multiple opportunities for drug repurposing: Primary screen for DAOY cells (AID 1347090). Further: nearly all actives have a fitted effect of over 55% in size. Further: potency means the concentration at half of the fitted maximal effect. A digest of the protocol:
(§3)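 Cell viability, CellTiter-Glo luminescence; 500-1,000 cells/well, 8- or 11-point titration, 48 h compound exposure at 37 degrees C, 5% CO2. Controls: DMSO neutral, bortezomib 2.3 µM final as positive.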

The nature of test [14]: qHTS of pediatric cancer cell lines to identify multiple opportunities for drug repurposing: Primary screen for SJ-GBM2 cells (AID 1347091). Further: potency means the concentration at half of the fitted maximal effect. A digest of the protocol: as §3
A short description of test [15]: qHTS of pediatric cancer cell lines to identify multiple opportunities for drug repurposing: Primary screen for A673 cells (AID 1347092). Further: nearly all actives have a fitted effect of over 45% in size. Further: potency means the concentration at half of the fitted maximal effect. The essentials:
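Luminescence from CellTiter-Glo, taken after 15 min at room temperature, served as the proxy for metabolically active cells following 48 h treatment. Both potency and efficacy were taken from curves fitted to the titration data.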

Test [16] can be described thus: qHTS of pediatric cancer cell lines to identify multiple opportunities for drug repurposing: Primary screen for SK-N-MC cells (AID 1347093). Further: potency means the concentration at half of the fitted maximal effect. The essentials:
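Metabolically active cells were quantified by ATP-dependent luminescence (CellTiter-Glo, 15 min at room temperature) following 48 h treatment. Cells had been plated at 500-1,000 per well and settled for 5 h beforehand.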

The nature of test [17]: qHTS of pediatric cancer cell lines to identify multiple opportunities for drug repurposing: Primary screen for BT-37 cells (AID 1347094). Further: potency means the concentration at half of the fitted maximal effect. A digest of the protocol: as §2
The nature of test [18]: qHTS of pediatric cancer cell lines to identify multiple opportunities for drug repurposing: Primary screen for NB-EBc1 cells (AID 1347095). Further: potency means the concentration at half of the fitted maximal effect. A digest of the protocol:
as §2

The nature of test [19]: qHTS of pediatric cancer cell lines to identify multiple opportunities for drug repurposing: Primary screen for NB1643 cells (AID 1347099). Further: nearly all actives have a fitted effect of over 50% in size. The essentials: as §2
The nature of test [20]: qHTS of pediatric cancer cell lines to identify multiple opportunities for drug repurposing: Primary screen for BT-12 cells (AID 1347101). Further: nearly all actives have a fitted effect of over 25% in size. Further: potency means the concentration at half of the fitted maximal effect. A digest of the protocol: as §1

Parathyroid hormone/parathyroid hormone-related peptide receptor (Homo sapiens), sequence (Q03431 whole entry, looked up): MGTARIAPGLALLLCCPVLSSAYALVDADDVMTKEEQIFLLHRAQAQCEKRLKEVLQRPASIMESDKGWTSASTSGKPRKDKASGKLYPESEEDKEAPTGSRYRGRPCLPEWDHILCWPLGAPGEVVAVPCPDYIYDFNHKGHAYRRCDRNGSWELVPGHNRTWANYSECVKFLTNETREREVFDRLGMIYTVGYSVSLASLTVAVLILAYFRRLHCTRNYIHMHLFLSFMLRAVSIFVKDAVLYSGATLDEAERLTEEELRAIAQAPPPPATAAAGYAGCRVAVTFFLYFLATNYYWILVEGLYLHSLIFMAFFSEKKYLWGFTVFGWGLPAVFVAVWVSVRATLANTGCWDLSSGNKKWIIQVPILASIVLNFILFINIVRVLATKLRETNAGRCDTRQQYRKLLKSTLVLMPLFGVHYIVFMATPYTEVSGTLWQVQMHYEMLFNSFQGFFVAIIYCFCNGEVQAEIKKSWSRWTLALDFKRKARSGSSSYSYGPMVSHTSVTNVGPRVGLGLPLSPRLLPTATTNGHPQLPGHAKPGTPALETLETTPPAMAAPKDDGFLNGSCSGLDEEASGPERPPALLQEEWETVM
Atrial natriuretic peptide receptor 2 (Homo sapiens), sequence (P20594 whole entry, looked up): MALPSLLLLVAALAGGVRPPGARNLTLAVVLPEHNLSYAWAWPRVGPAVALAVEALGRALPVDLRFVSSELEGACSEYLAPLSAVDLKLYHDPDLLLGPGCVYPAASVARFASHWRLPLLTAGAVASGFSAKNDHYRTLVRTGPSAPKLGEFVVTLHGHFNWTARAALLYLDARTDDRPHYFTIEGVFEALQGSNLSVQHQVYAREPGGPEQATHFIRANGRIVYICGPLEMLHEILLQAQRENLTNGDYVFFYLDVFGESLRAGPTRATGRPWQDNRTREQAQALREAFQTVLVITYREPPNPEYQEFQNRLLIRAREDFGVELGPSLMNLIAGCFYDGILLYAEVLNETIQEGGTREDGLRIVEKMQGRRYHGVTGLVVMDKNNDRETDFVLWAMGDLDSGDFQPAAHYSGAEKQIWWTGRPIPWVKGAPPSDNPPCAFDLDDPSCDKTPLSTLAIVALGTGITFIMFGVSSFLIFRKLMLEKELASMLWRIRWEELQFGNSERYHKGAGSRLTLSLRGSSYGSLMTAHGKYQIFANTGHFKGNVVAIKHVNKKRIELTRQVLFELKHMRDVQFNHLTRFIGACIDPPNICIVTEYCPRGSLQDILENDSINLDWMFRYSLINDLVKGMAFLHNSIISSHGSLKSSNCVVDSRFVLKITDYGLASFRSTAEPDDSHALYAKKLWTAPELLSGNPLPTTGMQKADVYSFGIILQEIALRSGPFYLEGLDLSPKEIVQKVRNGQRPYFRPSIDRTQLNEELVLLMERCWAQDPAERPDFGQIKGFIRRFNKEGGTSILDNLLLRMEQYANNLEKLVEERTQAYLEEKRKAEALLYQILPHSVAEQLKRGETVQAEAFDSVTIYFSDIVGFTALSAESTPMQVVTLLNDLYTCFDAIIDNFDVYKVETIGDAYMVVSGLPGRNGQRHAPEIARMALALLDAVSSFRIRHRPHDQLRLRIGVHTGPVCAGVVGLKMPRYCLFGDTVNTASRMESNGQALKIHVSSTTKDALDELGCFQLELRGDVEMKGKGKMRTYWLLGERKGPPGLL
T1 sequence (P78324 whole entry, looked up, the tested form may be a part): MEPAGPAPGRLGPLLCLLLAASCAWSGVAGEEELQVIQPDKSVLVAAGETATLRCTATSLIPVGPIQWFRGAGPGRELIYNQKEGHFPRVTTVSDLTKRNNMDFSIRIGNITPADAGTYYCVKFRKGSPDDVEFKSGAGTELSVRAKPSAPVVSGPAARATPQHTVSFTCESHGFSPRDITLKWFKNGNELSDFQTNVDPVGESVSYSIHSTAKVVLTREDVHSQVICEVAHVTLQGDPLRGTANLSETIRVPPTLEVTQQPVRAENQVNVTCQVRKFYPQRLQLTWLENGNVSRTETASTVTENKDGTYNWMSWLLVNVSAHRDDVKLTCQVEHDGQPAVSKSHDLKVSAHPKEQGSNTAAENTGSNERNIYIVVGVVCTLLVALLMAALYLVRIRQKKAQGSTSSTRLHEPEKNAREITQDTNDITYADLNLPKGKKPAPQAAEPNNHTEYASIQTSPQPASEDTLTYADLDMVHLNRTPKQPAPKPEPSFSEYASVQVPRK
T1 sequence (Q08722 whole entry, looked up, the tested form may be a part): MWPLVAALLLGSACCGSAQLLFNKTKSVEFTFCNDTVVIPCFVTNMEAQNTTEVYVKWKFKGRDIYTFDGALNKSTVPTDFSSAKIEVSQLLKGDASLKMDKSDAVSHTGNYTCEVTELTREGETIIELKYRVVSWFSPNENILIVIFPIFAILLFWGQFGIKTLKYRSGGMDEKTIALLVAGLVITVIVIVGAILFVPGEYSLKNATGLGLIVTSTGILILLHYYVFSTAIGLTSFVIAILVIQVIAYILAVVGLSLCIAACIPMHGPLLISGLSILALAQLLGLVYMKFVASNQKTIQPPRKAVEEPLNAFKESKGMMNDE
Atrial natriuretic peptide receptor 1 (Homo sapiens), sequence (P16066 whole entry, looked up): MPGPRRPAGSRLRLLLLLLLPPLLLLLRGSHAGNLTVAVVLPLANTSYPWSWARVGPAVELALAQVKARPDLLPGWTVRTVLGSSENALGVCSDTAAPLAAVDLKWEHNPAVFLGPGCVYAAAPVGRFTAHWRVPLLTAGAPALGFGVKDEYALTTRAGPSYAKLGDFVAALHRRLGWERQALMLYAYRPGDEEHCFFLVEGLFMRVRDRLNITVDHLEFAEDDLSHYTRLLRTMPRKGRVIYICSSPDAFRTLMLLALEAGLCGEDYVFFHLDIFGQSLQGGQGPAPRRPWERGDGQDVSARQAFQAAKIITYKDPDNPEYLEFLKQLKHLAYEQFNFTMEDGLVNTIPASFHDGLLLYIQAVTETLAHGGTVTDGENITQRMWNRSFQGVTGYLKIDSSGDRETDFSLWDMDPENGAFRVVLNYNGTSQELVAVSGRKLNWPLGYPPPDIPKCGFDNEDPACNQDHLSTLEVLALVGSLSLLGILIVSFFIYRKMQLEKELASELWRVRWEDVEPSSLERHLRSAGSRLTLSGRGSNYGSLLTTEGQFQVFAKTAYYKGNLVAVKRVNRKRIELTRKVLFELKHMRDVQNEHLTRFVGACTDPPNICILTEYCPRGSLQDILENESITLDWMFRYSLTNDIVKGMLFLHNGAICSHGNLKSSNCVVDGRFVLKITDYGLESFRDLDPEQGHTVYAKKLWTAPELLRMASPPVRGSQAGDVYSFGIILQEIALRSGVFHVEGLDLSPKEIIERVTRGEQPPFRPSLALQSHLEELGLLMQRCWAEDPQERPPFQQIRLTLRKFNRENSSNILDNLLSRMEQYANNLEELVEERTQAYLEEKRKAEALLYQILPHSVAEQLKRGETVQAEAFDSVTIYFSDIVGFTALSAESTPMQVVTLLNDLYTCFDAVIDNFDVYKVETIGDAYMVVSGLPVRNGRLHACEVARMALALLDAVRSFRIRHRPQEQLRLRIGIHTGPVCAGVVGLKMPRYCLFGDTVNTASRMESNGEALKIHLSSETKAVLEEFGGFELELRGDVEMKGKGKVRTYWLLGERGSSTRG

As for `Clc1ccccc1C(c1ccccc1)(c1ccccc1)n1ccnc1`, the Potency result in test [1], in test [2], in test [3], in test [6], in test [7] and in [8] was “inactive” throughout. The Potency entry in [9], in test [11] and in test [12] was “inactive” in each case. The result in test [4] and in [5] was inactive. Moreover, in test [10], the Potency is 26.6 µM (active) and 33.2 µM (active).

As for `COc1nc(C)nc(Cl)c1NC1=NCCN1`, the Potency result in [1], in [2], in [3], in [6], in test [7] and in [13] was “inactive” in each case. Further, the Potency entry in test [14], in test [15], in test [16], in test [17], in test [18] and in test [9] was “inactive” in each case. Also, the Potency result in [10], in [11], in test [19], in [12] and in [20] was “inactive” each time. Moreover, the outcome in [4] and in test [5] was inactive.

For the molecule `CC(CCc1ccc(O)cc1)NCCc1ccc(O)c(O)c1` (stereo not drawn), the Potency entry in test [1], in test [2], in test [3], in [6], in test [7] and in test [8] was “inactive” each time. The Potency entry in test [13], in test [14], in [17] and in test [9] was “inactive” throughout. Moreover, the result in test [4] and in [5] was inactive. Moreover, the Potency in test [10] was 18.7 µM (active) and 21.1 µM (active).

In the case of `Cc1cc(C(C)(C)C)c(O)c(C)c1CC1=NCCN1`, the Potency entry in test [1], in test [2], in [3], in [6], in test [7] and in test [8] was “inactive” in each case. The Potency entry in test [14], in test [15], in test [17], in test [18], in test [9] and in test [10] was “inactive” in each case. The Potency result in [11], in [19], in [12] and in test [20] was “inactive” in each case. Besides, the result in test [4] and in test [5] was inactive.

Turning to `CCOC(=O)C(C)(C)Oc1ccc(Cl)cc1`, the Potency result in [1], in test [2], in [3], in [6], in test [7] and in test [8] was “inactive” each time. For the same molecule, the Potency entry in test [14], in test [15], in test [16], in test [17], in test [9] and in test [10] was “inactive” in each case. Moreover, the Potency entry in test [11], in test [12] and in test [20] was “inactive” each time. Besides, the result in [4] and in test [5] was inactive.

Consider `CCCCc1oc2ccccc2c1C(=O)c1cc(I)c(OCCN(CC)CC)c(I)c1`, for which the Potency result in test [1], in [2], in [6], in [7] and in test [8] was “inactive” in each case. Further, the Potency in test [3] was 29.6 µM (active) and inactive; in test [13] it was 5.9 µM (active); in [14], 8.33 µM (active); in test [15] it was 4.69 µM (active) and 26.6 µM (active); in test [16] it was 1.18 µM (active) and 13.3 µM (active); in [17], 30.9 µM (active). Besides, the Potency is 8.33 µM (active) in test [18]; 7.43 µM (active) in [9]; 18.7 µM (active) and 26.6 µM (active) in test [10]; 8.57 µM (active) and 21.7 µM (active) in test [11]; 1.48 µM (active) in [12]; 4.32 µM (active) and 21.9 µM (active) in test [20]. Moreover, the outcome in test [4] and in [5] was inactive.

Turning to `Cn1cnc2c1c(=O)[nH]c(=O)n2C`, the Potency entry in test [1], in test [2], in test [3], in test [6], in test [7] and in [8] was “inactive” throughout. Moreover, the Potency entry in test [11] and in test [19] was “inactive” each time. Moreover, the outcome in test [4] and in test [5] was inactive.
